In PubChem BioAssay AID1259417 (TB Discovery Research, Infectious Disease Research Institute, 2018) one finds inhibition data, which are given here for 46 molecules.

The nature of this assay: M. tuberculosis growth inhibition, HTS (AID 1259417).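 Further: bacteria grown with compound for 5 days at 37 °C.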 To be noted: stronger effect = higher value, concentration not given here.
Where [1] appears, read: M. tuberculosis DsRed fluorescence growth inhibition.
The mark [2] stands for this setting: M. tuberculosis growth inhibition.

Among all 1,100 compounds or so, about 760 (69%) were called active. How the calls were made is not given here. So high a share suggests a set chosen from earlier hits. This is one part of the list.

As for `Cc1ccc(-c2nnc(NC(=O)c3ccccc3Cl)o2)c(C)c1`, the inhibition (in general, the drop in the measured response relative to a control, in per cent) is, setting by setting: under setting [1], 24.1% (active); under setting [2], 62.8%.

With `COc1ccc(C(=O)C(CN2CCCCC2)c2ccccc2)cc1` (configuration not stated), the inhibition is 31.4% (active) under setting [1] and 66.8% under setting [2].

On to `Cc1ccc(Cl)cc1N1CCN(CC(O)COc2ccc(C(=O)c3ccccc3)cc2)CC1` (configuration not stated), for which the inhibition was 16.7% (inactive) under setting [1] and 1.47% under setting [2].

In the case of `CCOC(=O)c1sc(NC(=O)CCSc2ccccc2)cc1C`, the inhibition was 96.9% (active) under setting [1] and 84.1% under setting [2].

Turning to `O=C(Oc1ccccc1Cl)c1ccc(N2CCOCC2)c([N+](=O)[O-])c1`, the inhibition under setting [1] was 0.0336% (inactive) and the inhibition under setting [2] is 13.4%.

For `Brc1c(OCCCn2ccnc2)ccc2ccccc12`, the inhibition was 98.3% (active) under setting [1] and 99% under setting [2].

In the case of `CCOc1ccc2c(c1)OC(=Cc1cccc(OCC(=O)OC)c1)C2=O`, the inhibition by setting is: under setting [1], 10% (active); under setting [2], 50.5%.

With `O=c1oc(-c2ccccc2)cc(Cl)c1Cl`, the inhibition is 61.6% (active) under setting [1] and 74% under setting [2].

Consider `Cc1ccc(-c2csc3ncn(C(C)C(=O)OC4CCCCC4)c(=O)c23)cc1C` (configuration not stated), for which the inhibition under setting [1] was -0.545% (inactive) and the inhibition under setting [2] was -11%.

As for `Cc1c(Cc2ccccc2)c(NCCCO)n2c(nc3ccccc32)c1C#N`, the inhibition is, setting by setting: under setting [1], 97.8% (active); under setting [2], 87.9%.

Turning to `CCC(=O)Oc1cccc2ccc(C=Cc3ccccc3F)nc12`, the inhibition by setting is: under setting [1], 92.1% (active); under setting [2], 87.6%.

Regarding `O=C(Nc1nnc(-c2ccco2)o1)c1ccc(Oc2ccccc2)cc1`, the inhibition is 70.2% (active) under setting [1] and 86.6% under setting [2].

Regarding `Cc1ccccc1C(=O)Nc1nnc(-c2ccc(F)cc2)o1`, the inhibition is 75.4% (active) under setting [1] and 84.5% under setting [2].

Take `CCOC(=O)c1c(NC(=O)C2COc3ccccc3O2)sc2c1CC(C)(C)NC2(C)C` (configuration not stated): the inhibition reads like this: under setting [1], 29.1% (inactive); under setting [2], -2.75%.

On to `COC(=O)c1c2c(n3ccc(C)cc13)C(=O)c1ccccc1C2=O`, for which the inhibition under setting [1] was 99.2% (active) and the inhibition under setting [2] was 98.8%.

Consider `COC(=O)COc1cccc(NC(=O)c2cccc(C)c2)c1`, for which the inhibition by setting is: under setting [1], 14.1% (active); under setting [2], 40.2%.

As for `COc1cccc(Nc2nc(-c3ccccn3)cs2)c1`, the inhibition is, setting by setting: under setting [1], 93.6% (active); under setting [2], 93.4%.

In the case of `COc1ccc(CNC(=O)c2c(C)nc3ccccn23)cc1`, the inhibition reads like this: under setting [1], 99.4% (active); under setting [2], 100%.

Consider `CN(C)c1ccc(NC(=O)c2ccncc2)cc1`, for which the inhibition reads like this: under setting [1], 98% (active); under setting [2], 100%.

With `Clc1ccc(Nc2nc(-c3ccccn3)cs2)nc1`, the inhibition under setting [1] was 101% (active) and the inhibition under setting [2] was determined as 101%.

Regarding `O=C(Nc1nnc(-c2cccs2)o1)c1cccc(C(F)(F)F)c1`, the inhibition was 1.3% (inactive) under setting [1] and 6.76% under setting [2].

As to `CCOC(=O)C(C)Oc1ccc2c(-c3ccc(OC)cc3)cc(=O)oc2c1` (configuration not stated), the inhibition under setting [1] is 56.3% (active) and the inhibition under setting [2] was 89%.

As to `COC(=O)CSc1ncnc2c1cnn2-c1ccc(F)cc1`, the inhibition under setting [1] is 27.3% (active) and the inhibition under setting [2] came out at 86.2%.

As to `CCOC(=O)c1c(NC(=O)c2cc(-n3cnnc3)ccc2Cl)sc2c1CCCC2`, the inhibition runs as follows: under setting [1], 37.7% (active); under setting [2], 36.2%.

In the case of `O=C(CSc1nc2ccccc2c(=O)[nH]1)NCc1ccccc1`, the inhibition is, setting by setting: under setting [1], 101% (active); under setting [2], 100%.

In the case of `O=C(Nc1nnc(-c2ccccc2Cl)o1)c1cccc(Oc2ccccc2)c1`, the inhibition reads like this: under setting [1], 94% (active); under setting [2], 93.2%.

On to `CCOC(=O)C(C)Sc1ncc(-c2ccc(Cl)cc2)cn1` (configuration not stated), for which the inhibition is 4.78% (active) under setting [1] and 45.6% under setting [2].

Consider `O=[N+]([O-])c1ccc(NCCNc2nc3ccccc3nc2N2CCOCC2)cc1`, for which the inhibition by setting is: under setting [1], 8.52% (inactive); under setting [2], -3.69%.

For the molecule `O=c1cc(Cc2ccccc2)nc2c(-c3ccccc3)c[nH]n12`, the inhibition by setting is: under setting [1], 93% (active); under setting [2], 96.9%.

Consider `COc1cccc(C(=O)NC(=S)Nc2ccc(N3CCN(C(=O)c4cccs4)CC3)c(Cl)c2)c1`, for which the inhibition runs as follows: under setting [1], 62% (active); under setting [2], 11.5%.

Consider `CSc1nc2nc3c(c(=O)n2[nH]1)CCCC3`, for which the inhibition by setting is: under setting [1], 23.8% (active); under setting [2], 41.7%.

On to `O=C(CCNc1cccc(Cl)c1)c1ccco1`, for which the inhibition reads like this: under setting [1], 97.7% (active); under setting [2], 96.8%.

On to `CCc1ccc(Oc2nc([N+](=O)[O-])nn2C)cc1`, for which the inhibition was 98% (active) under setting [1] and 95.4% under setting [2].

Take `CCc1nc2ccccc2n1CCCOc1ccccc1`: the inhibition under setting [1] is 100% (active) and the inhibition under setting [2] was 101%.

For `Cc1cccc(N2CCN(C3=NC(=O)C(=C4CCCCC4)S3)CC2)c1`, the inhibition reads like this: under setting [1], 84.8% (active); under setting [2], 77.9%.

With `O=C(Nc1ccccc1Br)c1ccc([N+](=O)[O-])o1`, the inhibition by setting is: under setting [1], 64% (active); under setting [2], 42.2%.

`CCOC(=O)CSc1nc(C#N)c(SCC(=O)OCC)s1`: the inhibition by setting is: under setting [1], 31.4% (active); under setting [2], 80.2%.

For `CCOC(=O)CSc1ncnc2c1cnn2-c1ccc(C)cc1C`, the inhibition is, setting by setting: under setting [1], 39.4% (active); under setting [2], 77.1%.

For `COc1nc(SC)nc2sc3c(c12)CCC3`, the inhibition reads like this: under setting [1], 98.3% (active); under setting [2], 99.3%.

For the molecule `NC(=O)c1c(NC(=O)c2cc(Cl)ccc2Cl)sc2c1CCCCCC2`, the inhibition runs as follows: under setting [1], -5.89% (inactive); under setting [2], -25.5%.

Regarding `CCN(CC)c1ccc(NC(=S)NCc2ccc(Cl)cc2)cc1`, the inhibition runs as follows: under setting [1], 72.5% (active); under setting [2], 88.7%.

Take `CS(=O)(=O)Nc1cccc(C2=NN(c3nc(-c4ccccc4)c4cc(Cl)ccc4n3)C(c3ccco3)C2)c1` (configuration not stated): the inhibition is 7.39% (inactive) under setting [1] and -23.7% under setting [2].

On to `CC(=O)c1cccc(Nc2cc(C)nc3c2ccc2ccccc23)c1`, for which the inhibition under setting [1] is 10.9% (inactive) and the inhibition under setting [2] came out at -33.8%.

Turning to `O=C(Nc1nnc(-c2ccc3c(c2)CCCC3)o1)c1ccco1`, the inhibition runs as follows: under setting [1], 9.46% (inactive); under setting [2], 22.5%.

Take `CCCCc1cc(=O)oc2cc(OCC(=O)OCc3ccccc3)c(Cl)cc12`: the inhibition by setting is: under setting [1], 33.1% (active); under setting [2], 73.7%.

Turning to `CNc1nc(SC)nc2ccsc12`, the inhibition under setting [1] was 99.7% (active) and the inhibition under setting [2] stood at 98.9%.
